Here are results for 13 compounds from PubChem BioAssay (NCATS).

The structures appear in SMILES notation. Values joined by “and” are separate entries in the source; they are usually repeats but may differ in a detail not shown here. Identical values can stand only once. Values without a mark were called inactive. Records with an inconclusive call do not appear. Active and inactive are the calls of the source. Unless noted, the call rests on the fitted dose curve; in most records, active means well fitted curve in either direction with a large enough effect (not every such curve was filed as active); inconclusive means small, poorly fitted or top-dose-only effect, or another doubt; inactive means flat fitted curve, though single readings scatter.

The nature of assay [1]: AP1 Signaling Pathway (AID 357).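 Further: ME-180 reporter cells stimulated with EGF at its EC50 level; on the % scale 0 is the no-effect control and ±100 the full control effect.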 Particulars: ME-180 AP-1-bla reporter, EGF-induced, beta-lactamase ratio, 5 h. The method, boiled down: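 Titration-series screen for positive or negative modulators of EC50 EGF-induced signaling in ME-180 cells carrying an AP-1-driven beta-lactamase reporter. After 5 hours at 37 degrees Celsius, CCF4 460nm/530nm emission ratio gave %Activity; AC50 values derived.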

Assay [2] is described as follows: Cell Viability - BJ (AID 421; calls by dose curve;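 further: potency means the concentration at half of the fitted maximal effect; cells exposed to compound for 40 hours at 37 °C before readout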). The settings on record: BJ fibroblast viability, qHTS. The method, boiled down:
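Luminescent ATP signal (CellTiter-Glo, 20 min at room temperature) served as the read-out of viable BJ cells after 40 hours of compound treatment. Responses were scaled between DMSO and 100 uM tamoxifen, and AC50 values were obtained by Hill modeling.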
In general terms: Quantitative high-throughput screening tests each substance at several concentrations.

A short description of assay [3]: Cell Viability - HepG2 (AID 433; calls by dose curve;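 further: potency means the concentration at half of the fitted maximal effect; potency for ATP loss meaning cytotoxicity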). Particulars: qHTS. The method, boiled down:
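ATP luminescence (CellTiter-Glo) after 40 h compound exposure, 37 °C, HepG2, 1500 cells/well, complete medium. Normalized: DMSO = basal, 100 uM tamoxifen = 100% inhibition. AC50 via standard Hill equation.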

Assay [4] can be described thus: Cell Viability - MRC5 (AID 434; calls by dose curve;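 further: potency means the concentration at half of the fitted maximal effect; cells exposed to compound for 40 hours at 37 °C; potency reflects cytotoxicity seen as loss of intracellular ATP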). Particulars: MRC5 lung fibroblast viability, qHTS. An outline of the steps: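 Decrease in intracellular ATP, quantified by luciferase light output, reflects compound toxicity toward MRC5 cells exposed for 40 hr in complete culture medium. Concentration-response curves, scaled between DMSO and 100 uM tamoxifen, gave AC50 values.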
A short description of assay [5]: Cell Viability - SK-N-SH (AID 435; calls by dose curve; further: potency means the concentration at half of the fitted maximal effect). Particulars: SK-N-SH neuroblastoma cell viability qHTS. An outline of the steps:
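CellTiter-Glo ATP luminescence, 20 min RT read; cells pre-plated 5 hr, compound 40 hr at 37 °C, 1500 cells/well, complete medium. Normalized DMSO = 0, 100 uM tamoxifen = 100% inhibition; Hill-fit AC50.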

The nature of assay [6]: NFAT Signaling Pathway (AID 444).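 Further: carbachol stimulus at about its EC50 of 1 µM final; on the % scale 0 is the no-effect control and ±100 the full control effect.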 Particulars: Jurkat NFAT-bla M1, carbachol, beta-lactamase ratio, 5 h. An outline of the steps: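 Jurkat cells carrying an NFAT-driven β-lactamase reporter and co-transfected muscarinic M1 receptor were treated with compound plus carbachol (1 uM final, an EC50 level) for 5 h at 37 °C. CCF4 loading followed for 1 h at RT; 460/530 nm ratio gave %activity.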

Assay [7] can be described thus: Stat Signaling Pathway (AID 446).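 Further: ME-180 cervical cancer cells given 40 pM IL-6 alongside compound; SIE-controlled beta-lactamase reporter measured as 460/530 nm FRET emission ratio; on the % scale 0 is the no-effect control and ±100 the full control effect.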 Particulars: ME-180 (cervical carcinoma) SIE beta-lactamase reporter, IL-6 stimulated, 5 h. An outline of the steps:
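Compound effects on IL-6-induced STAT reporter activity were measured in ME-180 cells. After overnight culture, cells were co-treated with 40 pM IL-6 for 5 hrs before beta-lactamase substrate loading at room temperature.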

Assay [8] concerns the target Mitogen-activated protein kinase 10 (Mus musculus) (UniProt Q61831). In words: JNK3 AlphaScreen Assay (AID 530).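 Further: kinase came from lysate of stimulated human HepG2 cells; signal reports phosphorylation of biotinylated GST-cJun 1-79 at Ser73 with 10 µM ATP; on the % scale 0 is the no-effect control and ±100 the full control effect.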 Particulars: JNK3 lysate, c-Jun phosphorylation; series mostly up to 25.6 µM. An outline of the steps:
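Phosphorylation of biotinylated GST-cJun(1-79) at Ser73 is measured by AlphaScreen proximity luminescence. Enzyme is JNK3 in HepG2 lysates activated with interleukin-1beta and tumor necrosis factor alpha; ATP is 10 uM final.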
(In Alpha technology, singlet oxygen from a donor bead excites a nearby acceptor bead.)

Assay [9] is described as follows: Cell Viability - NIH 3T3 (AID 541; active means well fitted curve in the direction sought with a large enough effect; an effect the other way counts as inactive or inconclusive;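 further: plate controls were DMSO alone for no effect and tamoxifen positive control for full effect; nearly all actives have a fitted effect of over 25% in size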). The settings on record: NIH 3T3 cell viability, qHTS; activity change, negative = cytotoxicity: at 92.2 µM (top of the series). An outline of the steps: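 Cells seeded at 1000/well, rested 5 hr at 37 °C, then dosed and incubated 40 hr at 37 °C. CellTiter-Glo added, 20 min room temperature, luminescence read. AC50 by Hill fit.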

Assay [10] can be described thus: Cell Viability - HUV-EC-C (AID 542; active means well fitted curve in the direction sought with a large enough effect; an effect the other way counts as inactive or inconclusive; further: on the % scale 0 is the no-effect control and ±100 the full control effect; nearly all actives have a fitted effect of over 35% in size). Particulars: HUV-EC-C endothelial cell viability, qHTS; series mostly up to 92.2 µM. The method, boiled down: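 Cells were seeded at 1000 per well and incubated 5 hr at 37 °C before compound addition. After 40 hr at 37 °C, CellTiter-Glo reagent was added for 20 min and luminescence read. AC50 values came from Hill-equation modelling.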

Assay [11] in a line: Cell Viability - H-4-II-E (AID 543; active means well fitted curve in the direction sought with a large enough effect; an effect the other way counts as inactive or inconclusive; further: potency means the concentration at half of the fitted maximal effect; nearly all actives have a fitted effect of over 35% in size). Particulars: H-4-II-E rat hepatoma viability; series mostly up to 92.2 µM. An outline of the steps: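 Cells seeded at 1500 per well and rested 5 hr; compounds added; 40 hr incubation at 37 °C; CellTiter-Glo added, 20 min at room temperature; luminescence read. Hill-equation fits gave AC50.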
The target in assay [12] is Cytochrome P450 1A2 (Homo sapiens) (UniProt P05177). In words: p450-cyp1a2 (AID 410; calls by dose curve; further: potency means the concentration at half of the fitted maximal effect;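 on activity change, negative = inhibition: -100% = full effect of reference inhibitor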). Particulars: recombinant CYP1A2, luciferin-ME demethylation, luminescence; series mostly up to 25.6 µM. The method, boiled down:
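O-Demethylation of luciferin 6' methyl ether by human CYP1A2 is monitored as luciferase luminescence. Substrate sits at Km (100uM); enzyme is 20nM. Values are scaled to 57 uM furafylline as maximal inhibition.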

For assay [13], the target named is Lysosomal acid glucosylceramidase (Homo sapiens) (UniProt P04062). As to the kind of experiment: Glucocerebrosidase-p2 (AID 348; in the data active means potency below about 10 µM; further: potency means the concentration at half of the fitted maximal effect). Particulars: purified GBA, blue fluorogenic substrate, 40 min. An outline of the steps:
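Normal human glucocerebrosidase (0.2 nM) with blue fluorogenic substrate (80 uM final) in citrate/phosphate pH 5.9 with 10mM sodium taurocholate, 0.01% tween-20; 40 min RT, NaOH/glycine stop; fluorescence Ex 365/Em 440; AC50 from a titration from 0.6 nM upwards.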

In assay [14] the target is Glucocorticoid receptor (Homo sapiens) (UniProt P04150). In words: GR-GFP Redistribution (AID 450;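 active means compounds whose dose series gives a full or clear partial fitted curve of increased nuclear translocation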; further: potency means the concentration at half of the fitted maximal effect). Particulars: U2OS GR-GFP nuclear translocation, laser cytometry, 2 h.
Assay [15] shares this target. As to the kind of experiment: GR-EFC Redistribution (AID 451; calls by dose curve; further: potency means the concentration at half of the fitted maximal effect). Particulars: CHO-K1 GR-EFC translocation, beta-gal luminescence, 2 h. The method, boiled down: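 CHO-K1 cells stably expressing nuclear-localized β-gal enzyme acceptor and GR fused C-terminally to the enzyme donor fragment; ligand-driven nuclear translocation restores β-gal by complementation. Compounds titrated up to 46 uM final, 2 h at 37 °C; luminescence read.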

Sequence of Glucocorticoid receptor (Homo sapiens) (P04150 whole entry, looked up, the tested form may be a part): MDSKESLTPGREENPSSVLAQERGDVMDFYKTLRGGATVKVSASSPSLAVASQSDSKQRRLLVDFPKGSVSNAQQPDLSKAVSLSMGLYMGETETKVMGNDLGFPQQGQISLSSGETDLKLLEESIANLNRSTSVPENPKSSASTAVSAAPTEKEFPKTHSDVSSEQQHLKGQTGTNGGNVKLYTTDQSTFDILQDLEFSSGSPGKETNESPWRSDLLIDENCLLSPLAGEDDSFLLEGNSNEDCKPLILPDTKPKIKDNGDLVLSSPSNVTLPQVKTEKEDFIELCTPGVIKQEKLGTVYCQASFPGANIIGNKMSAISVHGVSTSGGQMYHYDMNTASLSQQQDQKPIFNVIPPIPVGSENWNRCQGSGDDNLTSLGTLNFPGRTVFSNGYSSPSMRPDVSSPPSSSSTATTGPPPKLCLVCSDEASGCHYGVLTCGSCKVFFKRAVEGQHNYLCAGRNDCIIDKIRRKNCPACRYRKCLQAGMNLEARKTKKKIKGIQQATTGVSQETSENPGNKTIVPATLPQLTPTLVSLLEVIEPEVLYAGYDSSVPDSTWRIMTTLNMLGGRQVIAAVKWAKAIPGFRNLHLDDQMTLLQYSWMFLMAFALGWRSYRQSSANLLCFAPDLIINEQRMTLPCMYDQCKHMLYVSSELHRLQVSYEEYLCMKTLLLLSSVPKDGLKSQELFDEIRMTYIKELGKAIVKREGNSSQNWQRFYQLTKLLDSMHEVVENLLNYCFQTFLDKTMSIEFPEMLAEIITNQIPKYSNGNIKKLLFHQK
Sequence of Cytochrome P450 1A2 (Homo sapiens) (P05177 whole entry, looked up): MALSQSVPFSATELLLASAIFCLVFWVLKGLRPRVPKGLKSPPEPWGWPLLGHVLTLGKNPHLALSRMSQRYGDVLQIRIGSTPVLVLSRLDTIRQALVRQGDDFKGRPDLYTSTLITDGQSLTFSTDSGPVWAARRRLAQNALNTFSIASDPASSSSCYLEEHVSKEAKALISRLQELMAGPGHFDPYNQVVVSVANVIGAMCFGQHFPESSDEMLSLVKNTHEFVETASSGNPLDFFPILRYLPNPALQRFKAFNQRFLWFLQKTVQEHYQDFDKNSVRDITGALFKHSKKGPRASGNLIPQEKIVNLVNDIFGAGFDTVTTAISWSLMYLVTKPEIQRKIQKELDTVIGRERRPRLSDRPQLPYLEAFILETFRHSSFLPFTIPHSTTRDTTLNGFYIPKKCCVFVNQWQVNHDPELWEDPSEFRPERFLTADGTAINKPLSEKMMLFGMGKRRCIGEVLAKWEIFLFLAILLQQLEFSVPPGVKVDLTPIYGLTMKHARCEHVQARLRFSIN
Sequence of Lysosomal acid glucosylceramidase (Homo sapiens) (P04062 whole entry, looked up): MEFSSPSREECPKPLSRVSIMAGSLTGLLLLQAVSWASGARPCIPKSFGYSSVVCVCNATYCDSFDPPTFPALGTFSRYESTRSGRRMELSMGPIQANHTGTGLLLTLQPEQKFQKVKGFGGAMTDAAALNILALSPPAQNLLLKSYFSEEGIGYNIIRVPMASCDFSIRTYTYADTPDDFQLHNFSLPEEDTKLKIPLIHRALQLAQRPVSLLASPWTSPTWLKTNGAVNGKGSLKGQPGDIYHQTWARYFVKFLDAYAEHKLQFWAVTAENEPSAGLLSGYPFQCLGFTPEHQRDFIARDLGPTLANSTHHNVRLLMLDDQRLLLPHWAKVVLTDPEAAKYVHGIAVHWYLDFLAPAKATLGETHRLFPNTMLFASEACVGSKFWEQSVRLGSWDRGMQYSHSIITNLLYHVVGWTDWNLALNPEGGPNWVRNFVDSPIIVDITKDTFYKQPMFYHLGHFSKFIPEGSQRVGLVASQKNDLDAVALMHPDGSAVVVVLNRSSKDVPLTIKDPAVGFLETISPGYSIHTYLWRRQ

In the case of `CC(=O)O[C@]1(C(C)=O)CC[C@H]2[C@@H]3C[C@H](C)C4=CC(=O)CC[C@]4(C)[C@H]3CC[C@@]21C`, the results for the activity change, negative = inhibition in assay [1] (at 17.2 µM (top of the series)) and in assay [6] (at 17.2 µM (top of the series)) were 15.9% and 6.28%, respectively. Moreover, the Potency in assay [2] was greater than 92 µM; in [3], greater than 92 µM; in [4], greater than 92 µM; in assay [5] it was greater than 92 µM; in assay [11] it was 50.1 µM (active). In addition, in assay [7] (at 17.2 µM (top of the series)), the activity, negative = inhibition is 11.1%. In [8], the outcome was inactive. Also, the activity change, negative = cytotoxicity in assay [9] is -134% (active). Further, in assay [10], the Potency entry is “inactive”.

In the case of `CN1CCN(C(c2ccccc2)c2ccccc2)CC1`, the activity change, negative = inhibition in assay [1] (at 17.2 µM (top of the series)) is 4.01%. The Potency result in assay [12] is “inactive”. Further, the activity, negative = inhibition in assay [7] (at 17.2 µM (top of the series)) was 3.06%. Moreover, the compound was classed as inactive in assay [8].

For `CN(C)CC/C=C1\c2ccccc2Sc2ccc(Cl)cc21`, the Potency was greater than 11.4 µM in assay [13]; 1.58 µM (active) and 3.98 µM (active) in assay [12]; > 20.6 µM and > 46 µM in [14]. Further, in assay [1] (at 7.69 µM (top of the series)), the activity change, negative = inhibition is 20.4%. The compound was classed as inactive in assay [8].

For the compound `CC(C)COC(=O)OCN1C(=O)CN(CCN2CC(=O)N(COC(=O)OCC(C)C)C(=O)C2)CC1=O`, the values for the activity change, negative = inhibition in assay [1] (at 38 µM (top of the series)) and in assay [6] (at 38 µM (top of the series)) were 5.55% and 7.64%, respectively. The Potency result in [12] was “inactive”. In addition, the activity, negative = inhibition in [7] (at 38 µM (top of the series)) was -1.3%. The call in [8] was inactive.

In the case of `CCCC1O[C@@H]2C[C@H]3[C@@H]4CCC5=CC(=O)C=C[C@]5(C)[C@H]4[C@@H](O)C[C@]3(C)[C@]2(C(=O)CO)O1` (some centres undefined), the activity change, negative = inhibition in [1] (at 17.2 µM (top of the series)) is 2.92%; in assay [6] (at 17.2 µM (top of the series)), 23.6%. Besides, the activity, negative = inhibition in assay [7] (at 17.2 µM (top of the series)) is -3.6%.

Take `Oc1cc(O)c2c(c1)O[C@H](c1ccc(O)c(O)c1)[C@H](O)C2`: the Potency result in assay [12] was “inactive”. For the same compound, the activity change, negative = inhibition in assay [6] (at 17.2 µM (top of the series)) was -6.82% and 0.191%; in assay [6] (at 38 µM (top of the series)) it was -2.11%. Further, in assay [14], the Potency is > 46 µM and > 20.6 µM. The call in [8] was inactive.

Regarding `CC(=O)c1ccc2c(c1)N(CCCN1CCC(CCO)CC1)c1ccccc1S2`, the activity change, negative = inhibition in assay [1] (at 17.2 µM (top of the series)) is 4.33%. Moreover, the activity, negative = inhibition in [7] (at 17.2 µM (top of the series)) is 9.61%. Further, the Potency in assay [14] and in [15] was greater than 20.6 µM each time. The call in assay [8] was inactive.

As for `COc1c(C)c2c(c(O)c1C/C=C(\C)CCC(=O)O)C(=O)OC2`, in assay [12], the Potency was 31.6 µM (active). Moreover, the activity change, negative = inhibition in assay [6] (at 17.2 µM (top of the series)) is -1.42%. Moreover, the activity, negative = inhibition in assay [7] (at 17.2 µM (top of the series)) was 8.02%. The call in assay [8] was inactive.

As to `O=C1CCC(c2ccc(-n3ccnc3)cc2)=NN1`, the Potency in [12] is 0.158 µM (active); in assay [14], greater than 46 µM. Moreover, in assay [6] (at 38 µM (top of the series)), the activity change, negative = inhibition is 3.77%. Besides, the compound was called inactive in assay [8].

On to `CC(=O)N(O)CCCCCNC(=O)CCC(=O)N(O)CCCCCNC(=O)CCC(=O)N(O)CCCCCN`, for which the Potency entry in assay [12] is “inactive”. The activity, negative = inhibition in assay [7] (at 17.2 µM (top of the series)) is 10.3%. Also, the compound was called inactive in assay [8].

For `O=C1c2ccccc2C(=O)C1c1ccccc1`, the activity change, negative = inhibition in assay [1] (at 17.2 µM (top of the series)) was -0.252%; in [6] (at 17.2 µM (top of the series)) it was -11.7%. Further, the activity, negative = inhibition in assay [7] (at 17.2 µM (top of the series)) is 3.06%. The Potency in assay [14] was greater than 20.6 µM. For the same compound, in assay [8], the result was inactive.

As to `CN1CCC(=C2c3ccccc3Sc3ccccc32)CC1`, the Potency entry in assay [12] is “inactive”. In addition, the activity change, negative = inhibition in assay [6] (at 17.2 µM (top of the series)) is -31.6% (active). For the same compound, in assay [14], the Potency was greater than 20.6 µM. Moreover, the result in assay [8] was inactive.

On to `C1CCc2nnnn2CC1`, for which, in [12], the Potency result was “inactive”. The activity change, negative = inhibition in assay [6] (at 17.2 µM (top of the series)) was -9.11%; in assay [6] (at 38 µM (top of the series)), -6.06%. The activity, negative = inhibition in assay [7] (at 17.2 µM (top of the series)) was 5.56%; in assay [7] (at 38 µM (top of the series)) it was -9.49%. Moreover, in assay [8], the compound was called inactive.
